Screening data from PubChem BioAssay.
ELG1 DNA repair: ELG1-dependent DNA repair inhibition | HEK293T ELG1-luciferase reporter, luminescence, 16 h; DNA damage induced by 5-fluorouridine | Potency, µM (series often up to 46.1 µM), for the others: at the highest dose activity change, negative = inhibition, usual class: inhibitors | 2.3% of 330,000 active | AID 504467; note: % is set by controls: 0 for no effect and ±100 for the full control effect; nearly all actives have a fitted effect of over 55% in size
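In this reporter screen, reduction of luminescence relative to DMSO vehicle indicated activity. Compounds and 5-fluorouridine were added together to 2,000 cells per well, incubated for 16 hr at 37 °C, then developed with ONE-Glo.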
Rab9 promoter act: activators of Rab9 promoter; Huh7 Rab9 promoter-luciferase reporter, luminescence, 24 h; Potency, µM (top dose mostly 9.22 µM), without a hit: top-dose activation, negative = inhibition, hits mostly activators; 2.8% of 320,000 active; note: % of control where 0% means no effect; nearly all actives have a fitted effect of over 60% in size
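Huh7 reporter line, Rab9 promoter upstream of luciferase. Compound exposure 24 h at 37 °C in reduced-serum medium with 10% FBS. Read-out: luminescence.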
SMN2 splice enh: enhancers of SMN2 splice variant expression; HEK293 SMN2-luciferase splicing reporter, luminescence, 30-36 h; Potency, µM (doses to about 46.1 µM), inactives show top-dose activity change, positive = activation, hits mostly activators; 2.8% of 210,000 active; AID 1458; note: % of control where 0% means no effect; nearly all actives have a fitted effect of over 55% in size
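HEK293 cells carry an SMN2 minigene-luciferase reporter in which exon 7 inclusion puts luciferase in frame. Cells were seeded at 2000 cells/well, attached for 10-12 hours, then exposed to compounds for 30-36 hours at 37C before ONE-Glo luminescence.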
ELG1 genotox: induces genotoxicity in HEK293T cells with luciferase-tagged ELG1; AID 504466; 1.3% of 330,000 active; Potency, µM (series often up to 46 µM), without a hit: top-dose activity change, positive = activation, actives largely listed as activators; HEK293T ELG1-luciferase reporter, luminescence, 16 h; note: % of control where 0% means no effect; nearly all actives have a fitted effect of over 60% in size
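Genotoxicity was scored as increased ELG1-luciferase reporter signal, measured by ONE-Glo luminescence (30 min, room temperature). Compound or vehicle exposure of the HEK293T reporter cells lasted 16 hr at 37°C.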
NPC1 promoter act: NPC1 promoter activation; Huh7 NPC1 promoter luciferase reporter, 24 h; Potency, µM (doses to about 9.22 µM), for the others: top-dose activation, most hits filed as activators; 2.4% of 320,000 active; AID 485313; note: % of control where 0% means no effect; nearly all actives have a fitted effect of over 60% in size
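Readout is luciferase luminescence, reflecting NPC1 promoter activation in stably transfected Huh7 cells after 24 h compound exposure at 37 °C in reduced-serum medium with 10% FBS.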
FLuc modulator: firefly luciferase modulation, counter-screen for miR-21 project; 6.9% of 360,000 active; AID 588342; purified FLuc, Km substrates, luminescence inhibition; Potency, µM (top dose mostly 57.5 µM), for inactives: at the top dose activity change, negative = inhibition, usual class: inhibitors;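 note: plate controls were vehicle for no effect and reference inhibitor for full effect; nearly all actives have a fitted effect of over 55% in size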
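Purified P. pyralis luciferase (10nM final) with 10uM D-luciferin and 10uM ATP (Km levels) in 50mM Tris acetate pH 7.5, 10mM Mg acetate, 0.01% Tween-20, 0.05% BSA; qHTS 6-point titration, ~60 µM downward; luminescence read.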
ELG1 FLuc counter: luciferase inhibition in cell-free luciferin readout for ELG1 hits; shares compounds with ELG1 DNA repair; cell-free firefly luciferase luminescence counter-screen, ViewLux; Potency, µM (highest dose often 46.1 µM), for inactives: at the highest dose activity change, negative = inhibition, usual class: inhibitors; 3% of 350 active; note: % is set by controls: 0 for no effect and ±100 for the full control effect
ELG1 Luc conf: confirmation of human ELG1-dependent DNA repair inhibitors. shares compounds with ELG1 DNA repair. HEK293T ELG1-luciferase levels, luminescence; cells co-treated with 5-fluorouridine. Potency, µM (doses to about 46.1 µM), for inactives: at the highest dose activity change, negative = inhibition, hits mostly inhibitors. 68% of 670 active. AID 624248; note: % is set by controls: 0 for no effect and ±100 for the full control effect; nearly all actives have a fitted effect of over 55% in size
Target sequence (Q96QE3 whole entry, looked up): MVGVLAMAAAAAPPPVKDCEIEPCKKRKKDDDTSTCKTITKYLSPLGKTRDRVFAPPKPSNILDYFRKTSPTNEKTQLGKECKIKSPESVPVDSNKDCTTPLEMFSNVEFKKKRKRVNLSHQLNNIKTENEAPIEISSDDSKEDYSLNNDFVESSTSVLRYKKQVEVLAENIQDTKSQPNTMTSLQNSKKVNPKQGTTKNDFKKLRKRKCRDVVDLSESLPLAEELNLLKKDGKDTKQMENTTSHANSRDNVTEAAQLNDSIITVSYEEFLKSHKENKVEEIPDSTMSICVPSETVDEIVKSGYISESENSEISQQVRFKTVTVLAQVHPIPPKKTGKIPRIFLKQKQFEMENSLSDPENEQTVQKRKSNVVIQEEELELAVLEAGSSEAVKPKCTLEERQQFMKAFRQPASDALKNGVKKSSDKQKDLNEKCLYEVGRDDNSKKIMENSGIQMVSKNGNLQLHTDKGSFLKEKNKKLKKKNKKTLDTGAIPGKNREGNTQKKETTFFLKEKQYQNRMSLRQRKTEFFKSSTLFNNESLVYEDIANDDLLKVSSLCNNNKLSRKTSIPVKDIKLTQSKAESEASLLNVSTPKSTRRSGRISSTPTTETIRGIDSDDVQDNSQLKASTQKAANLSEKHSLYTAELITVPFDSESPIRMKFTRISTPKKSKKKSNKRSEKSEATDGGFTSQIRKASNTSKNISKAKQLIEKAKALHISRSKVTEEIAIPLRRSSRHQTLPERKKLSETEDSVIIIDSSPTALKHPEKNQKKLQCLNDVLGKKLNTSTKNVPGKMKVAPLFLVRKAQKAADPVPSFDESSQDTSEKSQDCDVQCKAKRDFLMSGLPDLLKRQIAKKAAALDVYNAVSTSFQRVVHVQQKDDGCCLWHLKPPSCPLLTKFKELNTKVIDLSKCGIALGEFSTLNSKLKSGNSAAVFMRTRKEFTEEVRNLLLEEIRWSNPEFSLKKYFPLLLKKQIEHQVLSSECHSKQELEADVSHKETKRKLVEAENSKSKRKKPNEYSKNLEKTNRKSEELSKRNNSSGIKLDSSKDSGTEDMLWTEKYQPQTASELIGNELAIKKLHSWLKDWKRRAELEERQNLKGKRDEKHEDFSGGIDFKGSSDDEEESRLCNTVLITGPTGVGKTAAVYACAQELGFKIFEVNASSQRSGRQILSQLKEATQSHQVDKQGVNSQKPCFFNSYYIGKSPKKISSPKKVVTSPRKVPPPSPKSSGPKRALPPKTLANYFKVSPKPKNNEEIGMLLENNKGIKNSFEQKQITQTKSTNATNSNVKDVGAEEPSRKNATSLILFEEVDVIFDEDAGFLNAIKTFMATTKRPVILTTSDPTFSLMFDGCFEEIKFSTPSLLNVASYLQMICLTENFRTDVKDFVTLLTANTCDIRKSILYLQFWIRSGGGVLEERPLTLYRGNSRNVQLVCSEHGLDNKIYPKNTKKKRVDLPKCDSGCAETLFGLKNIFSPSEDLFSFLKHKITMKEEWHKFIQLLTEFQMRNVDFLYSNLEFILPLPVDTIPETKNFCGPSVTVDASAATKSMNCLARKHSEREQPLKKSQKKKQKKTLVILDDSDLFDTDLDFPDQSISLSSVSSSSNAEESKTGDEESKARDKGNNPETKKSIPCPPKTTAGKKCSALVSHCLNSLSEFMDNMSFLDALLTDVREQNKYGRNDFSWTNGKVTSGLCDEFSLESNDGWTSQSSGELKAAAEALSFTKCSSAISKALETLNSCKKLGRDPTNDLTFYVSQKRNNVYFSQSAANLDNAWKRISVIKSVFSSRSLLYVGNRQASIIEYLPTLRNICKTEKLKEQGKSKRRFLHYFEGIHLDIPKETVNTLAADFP
ELG1 MMS Luc: confirmation of human ELG1 repair inhibitors, MMS stimulated | shares compounds with ELG1 DNA repair | HEK293T luciferase-tagged ELG1 level, MMS stimulated | Potency, µM (titrated, usually from 46.1 µM), inactives show top-dose activity change, negative = inhibition, actives largely listed as inhibitors | 53% of 670 active; note: % is set by controls: 0 for no effect and ±100 for the full control effect; nearly all actives have a fitted effect of over 60% in size
ELG1 5FU viab: confirmation of ELG1 repair inhibitors: viability with 5FU; shares compounds with ELG1 DNA repair; cell viability with 5-FU, ELG1-dependent repair; Potency, µM (doses to about 46.1 µM), without a hit: top-dose activity change, negative = viability loss, hits mostly cytotoxic; 670 tested, under 10 active; AID 624250;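 note: ELG1-luc HEK293T cells cotreated with 5-fluorouridine at 10 µM final; viability measured 16 h after compound addition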
ELG1 MMS cell: confirmation of ELG1 repair inhibitors: viability with MMS | 33% of 670 active | Potency, µM (series often up to 46.1 µM), for the others: top-dose activity change, negative = viability loss, usual class: cytotoxic | shares compounds with ELG1 DNA repair | Cell viability with MMS, ELG1-dependent DNA repair;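 note: ELG1-luc HEK293T cells co-treated with 10 µM MMS; viability read 16 h after compound addition; % is set by controls: 0 for no effect and ±100 for the full control effect; nearly all actives have a fitted effect of over 60% in size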
Cell viab unstim: affects unstimulated cell viability, ELG1 hit counter-screen; shares compounds with ELG1 DNA repair; cell viability counter-screen, unstimulated, luminescence; Potency, µM (series often up to 45.9 µM), for the others: at the highest dose activity change, negative = loss of viability, hits mostly cytotoxic; 8% of 900 active; AID 624252;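 note: compound exposure lasted 16 hours before reading; % is set by controls: 0 for no effect and ±100 for the full control effect; nearly all actives have a fitted effect of over 55% in size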
FLuc biochem: inhibits purified firefly luciferase, counter-screen for ELG1 hits; purified firefly luciferase, luminescence counter-screen; 10% of 350 active; shares compounds with ELG1 DNA repair; Potency, µM (series often up to 57.5 µM), inactives show top-dose activity, negative = inhibition, usual class: inhibitors; note: % is set by controls: 0 for no effect and ±100 for the full control effect
Starred values were filed as active, the others as inactive; ? = inconclusive; . = no result given; [ ] = dose if it differs, or a comment. An excerpt weighted towards active compounds, which were near 9.4% of everything screened. Calls come from the whole dose curve; as a rule, active = well fitted curve in the direction sought with a large enough effect; inconclusive = small, poorly fitted or top-dose-only effect, or another doubt; inactive = no such curve, though single readings can be large; an effect the other way counts as inactive or inconclusive. Potency is the fitted concentration of half-maximal effect.

SMILES	ELG1 DNA repair	Rab9 promoter act	SMN2 splice enh	ELG1 genotox	NPC1 promoter act	FLuc modulator	ELG1 Luc conf	ELG1 MMS Luc	ELG1 5FU viab	ELG1 MMS cell	Cell viab unstim	others
CN(C)S(=O)(=O)c1cccc(COC(=O)c2ccc(Cl)cc2O)c1	-7%	-11%	.	-3%	0%	4%	.	.	.	.	.
Cc1ccc(NC(=O)C2CCN(c3ncnc4c3nc3n4CCCCC3)CC2)cc1Cl	2.3µM*	-1%	.	-12%	-1%	-7%	10µM*	18µM*	?	-14%	?	ELG1 FLuc counter=-1%;FLuc biochem=0%
Fc1ccc2cc(CCO[C@H]3CCCCO3)ncc2c1	?	.	.	?	.	.	.	.	.	.	?
Cc1ccc(-c2nc3ccccc3n3nnnc23)cc1	?	1%	13µM*	?	2%	-16%	.	.	.	.	3%	ELG1 FLuc counter=59%;FLuc biochem=?
Cc1ccc(-n2c(=S)[nH]c3sc4c(c3c2=O)CCc2ccccc2-4)cc1	-1%	2%	.	0%	-1%	6%	.	.	.	.	.
COc1cc(/C=N/Nc2nc(N3CCCCC3)nc(N3CCCCC3)n2)ccc1OC(=O)c1ccco1	6%	0%	0%	0%	-2%	1%	.	.	.	.	.
COc1ccc(Cn2c(SCc3ccc(C(=O)NCCc4ccccc4)cc3)nc3cccnc32)cc1	.	.	-8%	.	.	-16%	.	.	.	.	.
COc1cc(C(=O)NNC(=O)c2ccc3c(c2)OCCO3)cc(OC)c1OC	-20%	.	.	1%	.	.	.	.	.	.	.
CCC(=O)Nc1nnc(SCC(=O)Nc2cccc(Cl)c2)s1	-8%	-3%	.	-5%	-4%	-17%	.	.	.	.	.
Cc1cc(C(=O)CN2C(=O)C(=O)N(Cc3ccccc3)C2=O)c(C)n1Cc1ccccc1	16%	.	.	1%	.	.	.	.	.	.	.
COc1cccc(CN2C(=O)c3ccccc3Sc3ccc(C(=O)NCCc4ccc(Cl)cc4)cc32)c1	.	.	-1%	.	.	-2%	.	.	.	.	.
CCOC(=O)c1c(C)nc2c(c1-c1ccc(OC)cc1)C(=O)CC(C)(C)C2	?	1%	2%	-8%	2%	-1%	.	.	.	.	.
O=C(/C=C/C#Cc1cccc(NS(=O)(=O)c2ccccc2)c1)NO	.	.	.	.	.	.	.	.	.	.	?
COc1ccccc1NC(=O)c1cc2c(CO)cnc(C)c2oc1=Nc1ccc(OC)c(OC)c1	2.9µM*	-10%	.	-11%	-8%	1%	0.89µM*	?	?	?	?
CC(C)CN(C)c1ccc(/C=C2\C=Cc3ccccc32)cc1	.	.	.	.	.	.	.	.	.	.	?
COc1ccc2c(C)c(CCC(=O)NCc3ccc(C)cc3)c(=O)oc2c1	.	.	13%	.	.	1%	.	.	.	.	.
OC(CNc1nc(-c2cccnc2)nc2ccccc12)c1ccccc1 (centres undefined)	12µM*	2%	.	-6%	-4%	-9%	11µM*	22µM*	0%	?	?	ELG1 FLuc counter=-9%;FLuc biochem=-14%
O=C1CCC[C@@H]2Cc3nc4cc5c(cc4cc3[C@@H]3CCN1[C@H]23)OCO5	.	.	.	.	.	.	.	.	.	.	?
Cc1cc2c3c(cccc3n1)C(=O)c1ccccc1-2	.	.	13%	.	.	.	.	.	.	.	.
COc1ccccc1N1CCN(C(=O)CCCN2C(=O)c3cccc4cccc(c34)C2=O)CC1	4.6µM*	-5%	-4%	-11%	-2%	-16%	7.9µM*	?	?	-4%	?
COc1ccc(CNc2ncnc3sccc23)cc1	1.8µM*	-30%	.	-18%	-22%	-2%	?	2.8µM*	0%	2.8µM*	?
O=C(Cn1cc(C(=O)C(F)(F)F)c2ccccc21)N1CCCCCC1	.	.	-18%	.	.	-7%	.	.	.	.	.
CC1(C)C(=O)C2C[C@]3(O)C4=CC(=O)OC(c5ccoc5)[C@]4(C)CCC3[C@](C)(C2=O)C1CC(=O)O (some centres undefined)	.	.	-2%	.	.	.	.	.	.	.	.
O=C(CC(SCCO)c1ccc([N+](=O)[O-])cc1)c1ccco1 (centres undefined)	?	0%	.	?	-5%	2%	.	.	.	.	.
Cc1ccc(/C=N/NC(=O)c2cc(C)oc2C)o1	?	11%	-5%	4%	8%	?	.	.	.	.	.
CN(CC(=O)Nc1ccccc1Cl)CC(=O)Nc1sc2c(c1C(N)=O)CCC2	4.6µM*	-5%	.	4%	-4%	0%	16µM*	?	10%	-5%	?
O=S(=O)(c1cccs1)N1CCN(c2ccc(O)cc2)CC1	1.6µM*	-2%	.	1%	22%	0%	-1%	25µM*	5%	?	?
COc1cc(C)c(CN2CCN(CC(=O)Nc3ccccc3C(=O)NC3CC3)CC2)cc1OC	3.7µM*	1%	.	-2%	0%	4%	4µM*	28µM*	?	-18%	3%
COc1ccc(Br)cc1Cn1nnc(C(=O)Nc2ccc3c(c2)OCCO3)c1N	-13%	-2%	.	-7%	0%	?	.	.	.	.	.
